Test in all cases: DAPPL (digital affinity profiling via proximity ligation, sequencing); 10 mM Tris-HCl pH 7.5, 50 mM NaCl, 1 mM DTT, 4% glycerol, room temperature, 30 min; GST-TFs on glutathione beads, 16-mer random dsDNA library, 0.1% formaldehyde crosslink after washing; high values mean tight binding
In one assay the target is T1, FEV (Homo sapiens, UniProt Q99581 1-238).
T1 sequence: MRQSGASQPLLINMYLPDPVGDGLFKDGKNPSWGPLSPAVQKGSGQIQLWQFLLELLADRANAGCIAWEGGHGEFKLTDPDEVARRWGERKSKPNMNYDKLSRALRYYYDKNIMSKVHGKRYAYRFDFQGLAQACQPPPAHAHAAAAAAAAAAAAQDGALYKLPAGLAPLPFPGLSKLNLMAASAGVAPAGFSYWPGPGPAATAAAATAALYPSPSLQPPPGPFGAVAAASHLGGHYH
Conditions: protein: recombinant; tags: N-terminal GST; dsDNA, one strand shown. The method, boiled down:
(§1)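 In yeast, human transcription factors were expressed with a GST fusion, then pulled down on glutathione beads and given DNA barcodes. Pooled with a tag-only sample, they were exposed to 200 nmole of a 16-mer random double-stranded DNA library (Tris/NaCl/DTT/glycerol buffer, room temperature, 30 min), washed, crosslinked with 0.1% formaldehyde, proximity-ligated using BsaI/T4 ligase for 1 h at 37 °C, PCR-amplified and read on an Illumina NextSeq500. Each hexamer's frequency of reads for a factor, divided by the matching frequency for the tag-only sample, gives the binding signal.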

The next assay deals with ETV5 (Homo sapiens, UniProt P41161 1-510). The settings on record: protein: recombinant; tags: N-terminal GST; dsDNA, one strand shown. The essentials: as §1
Chain of ETV5 (P41161 whole entry): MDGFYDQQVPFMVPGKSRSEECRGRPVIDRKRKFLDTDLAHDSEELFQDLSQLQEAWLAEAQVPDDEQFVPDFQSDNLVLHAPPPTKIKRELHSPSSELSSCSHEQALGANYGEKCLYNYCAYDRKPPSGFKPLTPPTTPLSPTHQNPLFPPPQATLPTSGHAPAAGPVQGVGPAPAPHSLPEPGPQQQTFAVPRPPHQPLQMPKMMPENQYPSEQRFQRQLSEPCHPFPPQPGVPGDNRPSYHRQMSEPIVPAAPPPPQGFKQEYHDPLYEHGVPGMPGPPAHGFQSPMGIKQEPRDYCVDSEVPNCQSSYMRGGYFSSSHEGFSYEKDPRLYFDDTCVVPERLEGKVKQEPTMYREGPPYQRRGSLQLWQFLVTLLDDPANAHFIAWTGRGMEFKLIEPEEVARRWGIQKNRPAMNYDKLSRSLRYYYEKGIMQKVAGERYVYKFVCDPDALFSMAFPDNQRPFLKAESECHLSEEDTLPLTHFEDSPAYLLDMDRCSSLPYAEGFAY
The target of the next assay is HSF1 (Homo sapiens, UniProt Q00613 1-529). Conditions: protein: recombinant; tags: N-terminal GST; chain copies: 3; dsDNA, one strand shown. The method, boiled down: as §1
Chain of HSF1 (Q00613 whole entry): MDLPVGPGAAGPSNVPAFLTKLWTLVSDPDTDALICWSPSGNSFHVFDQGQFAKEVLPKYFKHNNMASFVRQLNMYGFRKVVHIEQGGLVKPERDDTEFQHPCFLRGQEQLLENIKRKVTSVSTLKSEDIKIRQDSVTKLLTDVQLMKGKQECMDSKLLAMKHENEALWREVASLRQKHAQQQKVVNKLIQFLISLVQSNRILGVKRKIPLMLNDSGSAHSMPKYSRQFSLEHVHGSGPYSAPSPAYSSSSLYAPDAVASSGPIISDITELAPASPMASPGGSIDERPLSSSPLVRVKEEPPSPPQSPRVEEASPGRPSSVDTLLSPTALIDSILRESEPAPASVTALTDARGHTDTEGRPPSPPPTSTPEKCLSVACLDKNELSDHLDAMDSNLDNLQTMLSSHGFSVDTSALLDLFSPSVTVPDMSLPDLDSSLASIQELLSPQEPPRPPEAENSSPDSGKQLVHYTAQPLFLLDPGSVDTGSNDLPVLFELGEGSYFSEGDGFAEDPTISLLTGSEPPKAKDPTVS
The next assay concerns the target T2, SPIC (Homo sapiens, UniProt Q8N5J4 1-248).
T2 sequence: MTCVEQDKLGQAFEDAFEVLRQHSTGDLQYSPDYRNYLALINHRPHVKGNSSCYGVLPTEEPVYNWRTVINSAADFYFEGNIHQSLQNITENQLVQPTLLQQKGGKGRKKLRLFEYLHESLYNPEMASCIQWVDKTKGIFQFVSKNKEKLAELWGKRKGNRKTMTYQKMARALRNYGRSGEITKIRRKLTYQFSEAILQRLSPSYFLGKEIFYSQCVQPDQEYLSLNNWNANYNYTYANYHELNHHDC
Conditions: protein: recombinant; tags: N-terminal GST; dsDNA, one strand shown. The essentials: as §1

Another assay deals with ELF4 (Homo sapiens, UniProt Q99607 1-663). The settings on record: protein: recombinant; tags: N-terminal GST; dsDNA, one strand shown. The method, boiled down:
as §1

The target in another assay is T3, ELK4 (Homo sapiens, UniProt P28324-2 1-405).
T3 sequence: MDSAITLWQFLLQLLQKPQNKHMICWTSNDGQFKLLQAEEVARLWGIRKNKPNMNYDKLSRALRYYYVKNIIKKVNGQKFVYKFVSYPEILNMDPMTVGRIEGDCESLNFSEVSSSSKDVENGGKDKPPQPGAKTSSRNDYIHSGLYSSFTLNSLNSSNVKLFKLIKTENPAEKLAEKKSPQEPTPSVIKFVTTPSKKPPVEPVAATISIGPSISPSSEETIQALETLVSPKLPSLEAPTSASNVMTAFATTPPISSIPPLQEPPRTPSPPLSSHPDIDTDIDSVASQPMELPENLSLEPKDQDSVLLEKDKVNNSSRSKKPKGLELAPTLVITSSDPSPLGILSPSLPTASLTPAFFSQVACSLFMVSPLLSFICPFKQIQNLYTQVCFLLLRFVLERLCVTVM
Conditions: protein: recombinant; tags: N-terminal GST; dsDNA, one strand shown. The method, boiled down:
as §1

The next assay deals with T4, ETV2 (Homo sapiens, UniProt O00321 1-342).
T4 sequence: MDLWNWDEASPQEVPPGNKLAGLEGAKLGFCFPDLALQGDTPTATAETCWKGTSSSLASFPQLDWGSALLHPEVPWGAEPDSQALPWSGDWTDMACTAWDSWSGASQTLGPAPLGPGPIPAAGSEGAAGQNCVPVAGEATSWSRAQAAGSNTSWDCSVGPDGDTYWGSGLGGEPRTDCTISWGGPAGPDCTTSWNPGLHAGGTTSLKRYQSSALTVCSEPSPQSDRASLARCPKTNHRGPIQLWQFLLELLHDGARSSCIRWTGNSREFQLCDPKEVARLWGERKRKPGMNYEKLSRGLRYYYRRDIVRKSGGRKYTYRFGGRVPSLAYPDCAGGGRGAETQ
The settings on record: protein: recombinant; tags: N-terminal GST; dsDNA, one strand shown. The method, boiled down: as §1

A further assay has as its target T5, ELF3 (Homo sapiens, UniProt P78545 1-371).
T5 sequence: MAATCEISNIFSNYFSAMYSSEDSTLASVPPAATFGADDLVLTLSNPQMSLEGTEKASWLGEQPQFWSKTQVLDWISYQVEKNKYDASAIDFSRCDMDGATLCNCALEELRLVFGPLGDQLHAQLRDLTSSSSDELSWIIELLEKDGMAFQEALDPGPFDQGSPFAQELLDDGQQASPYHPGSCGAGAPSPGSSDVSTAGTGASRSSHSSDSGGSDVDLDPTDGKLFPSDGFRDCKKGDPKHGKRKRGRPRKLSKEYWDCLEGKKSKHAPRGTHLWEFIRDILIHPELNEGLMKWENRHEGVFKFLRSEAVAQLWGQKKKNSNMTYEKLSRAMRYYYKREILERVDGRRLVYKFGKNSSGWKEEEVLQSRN
Conditions: protein: recombinant; tags: N-terminal GST; dsDNA, one strand shown. The essentials:
as §1

The next assay deals with CRX (Homo sapiens, UniProt O43186 1-299). The settings on record: protein: recombinant; tags: N-terminal GST; dsDNA, one strand shown. The method, boiled down:
as §1

For another assay, the target named is ETV1 (Homo sapiens, UniProt P50549 1-477). Conditions: protein: recombinant; tags: N-terminal GST; dsDNA, one strand shown. The method, boiled down:
as §1

Results on 7 sequences are retold here after paper PMC7862700, “An all-to-all approach to the identification of sequence-specific readers for epigenetic DNA modifications on cytosine”.

Chain of CRX (O43186 whole entry): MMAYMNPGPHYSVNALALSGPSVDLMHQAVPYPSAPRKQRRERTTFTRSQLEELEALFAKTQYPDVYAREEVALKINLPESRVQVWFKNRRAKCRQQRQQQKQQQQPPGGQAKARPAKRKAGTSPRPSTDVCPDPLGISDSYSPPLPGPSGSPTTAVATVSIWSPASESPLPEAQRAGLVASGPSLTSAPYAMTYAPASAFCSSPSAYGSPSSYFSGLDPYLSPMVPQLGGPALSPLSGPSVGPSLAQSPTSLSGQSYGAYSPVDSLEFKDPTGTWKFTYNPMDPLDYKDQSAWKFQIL
Chain of ELF4 (Q99607 whole entry): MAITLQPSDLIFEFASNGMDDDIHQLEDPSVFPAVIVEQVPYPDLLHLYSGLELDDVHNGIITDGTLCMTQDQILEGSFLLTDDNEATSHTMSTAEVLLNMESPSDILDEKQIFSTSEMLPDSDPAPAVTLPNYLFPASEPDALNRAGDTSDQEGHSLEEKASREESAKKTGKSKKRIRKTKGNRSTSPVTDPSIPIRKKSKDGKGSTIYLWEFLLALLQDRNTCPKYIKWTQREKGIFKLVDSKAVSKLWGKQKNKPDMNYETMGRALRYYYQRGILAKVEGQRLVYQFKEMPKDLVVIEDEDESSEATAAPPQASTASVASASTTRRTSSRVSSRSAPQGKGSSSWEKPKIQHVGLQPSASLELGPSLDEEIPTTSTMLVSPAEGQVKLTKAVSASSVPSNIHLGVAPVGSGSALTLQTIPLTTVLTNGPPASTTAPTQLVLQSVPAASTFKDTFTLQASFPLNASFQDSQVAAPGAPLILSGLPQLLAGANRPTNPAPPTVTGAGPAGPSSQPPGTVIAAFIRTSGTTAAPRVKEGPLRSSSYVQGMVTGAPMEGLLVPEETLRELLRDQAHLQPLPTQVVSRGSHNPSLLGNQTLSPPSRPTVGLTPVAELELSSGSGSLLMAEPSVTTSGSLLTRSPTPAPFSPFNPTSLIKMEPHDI
Chain of ETV1 (P50549 whole entry): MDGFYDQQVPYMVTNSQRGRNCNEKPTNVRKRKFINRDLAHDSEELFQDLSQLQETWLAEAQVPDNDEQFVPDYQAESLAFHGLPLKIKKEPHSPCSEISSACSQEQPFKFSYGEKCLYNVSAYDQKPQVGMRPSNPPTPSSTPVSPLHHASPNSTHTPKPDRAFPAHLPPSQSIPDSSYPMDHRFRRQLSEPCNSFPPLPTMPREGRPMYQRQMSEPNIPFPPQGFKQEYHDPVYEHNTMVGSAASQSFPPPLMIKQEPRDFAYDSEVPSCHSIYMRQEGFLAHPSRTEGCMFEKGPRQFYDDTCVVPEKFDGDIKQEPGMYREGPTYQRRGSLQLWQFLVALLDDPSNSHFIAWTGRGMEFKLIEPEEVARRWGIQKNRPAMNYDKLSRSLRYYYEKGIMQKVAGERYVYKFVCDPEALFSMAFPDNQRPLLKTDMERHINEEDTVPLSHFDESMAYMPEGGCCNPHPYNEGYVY

Consider CTCTGA, for which the binding signal is 1.23 fold enrichment (6-mer frequency, TF over GST control) in the assay with FEV; 1.15 fold enrichment (6-mer frequency, TF over GST control) in the assay with ETV5; 1.06 fold enrichment (6-mer frequency, TF over GST control) with HSF1; 1.24 fold enrichment (6-mer frequency, TF over GST control) in the assay with SPIC; 1.23 fold enrichment (6-mer frequency, TF over GST control) with ELF4; 1.15 fold enrichment (6-mer frequency, TF over GST control) with ELK4. In addition, the binding signal with ETV2 was 1.12 fold enrichment (6-mer frequency, TF over GST control); with ELF3, 1.09 fold enrichment (6-mer frequency, TF over GST control); with CRX it was 1.08 fold enrichment (6-mer frequency, TF over GST control); with ETV1 it was 1.3 fold enrichment (6-mer frequency, TF over GST control).

With GGTCTC, the binding signal is 2.46 fold enrichment (6-mer frequency, TF over GST control) with FEV; 2.46 fold enrichment (6-mer frequency, TF over GST control) with ETV5; 1.44 fold enrichment (6-mer frequency, TF over GST control) in the assay with HSF1; 2.4 fold enrichment (6-mer frequency, TF over GST control) in the assay with SPIC; 2.51 fold enrichment (6-mer frequency, TF over GST control) with ELF4; 2.64 fold enrichment (6-mer frequency, TF over GST control) with ELK4. Moreover, the binding signal was 2.18 fold enrichment (6-mer frequency, TF over GST control) with ETV2; 2.29 fold enrichment (6-mer frequency, TF over GST control) in the assay with ELF3; 1.48 fold enrichment (6-mer frequency, TF over GST control) in the assay with CRX; 2.58 fold enrichment (6-mer frequency, TF over GST control) with ETV1.

As to CTCGAG, the binding signal with FEV is 1.2 fold enrichment (6-mer frequency, TF over GST control); with ETV5, 1.26 fold enrichment (6-mer frequency, TF over GST control); in the assay with HSF1, 2 fold enrichment (6-mer frequency, TF over GST control); with SPIC, 1.44 fold enrichment (6-mer frequency, TF over GST control); in the assay with ELF4, 1.34 fold enrichment (6-mer frequency, TF over GST control); with ELK4, 1.31 fold enrichment (6-mer frequency, TF over GST control). In addition, the binding signal with ETV2 was 1.64 fold enrichment (6-mer frequency, TF over GST control); with ELF3 it was 1.3 fold enrichment (6-mer frequency, TF over GST control); in the assay with CRX it was 1.26 fold enrichment (6-mer frequency, TF over GST control); in the assay with ETV1, 1.2 fold enrichment (6-mer frequency, TF over GST control).

For the sequence TTCTGG, the binding signal is 1.19 fold enrichment (6-mer frequency, TF over GST control) with FEV; 1.16 fold enrichment (6-mer frequency, TF over GST control) with ETV5; 4.45 fold enrichment (6-mer frequency, TF over GST control) with HSF1; 1.36 fold enrichment (6-mer frequency, TF over GST control) with SPIC; 1.29 fold enrichment (6-mer frequency, TF over GST control) with ELF4; 1.35 fold enrichment (6-mer frequency, TF over GST control) with ELK4. Besides, the binding signal with ETV2 was 1.42 fold enrichment (6-mer frequency, TF over GST control); with ELF3 it was 1.21 fold enrichment (6-mer frequency, TF over GST control); with CRX it was 1.76 fold enrichment (6-mer frequency, TF over GST control); with ETV1 it was 1.21 fold enrichment (6-mer frequency, TF over GST control).

Take TCTCCT: the binding signal with FEV was 1.43 fold enrichment (6-mer frequency, TF over GST control); with ETV5, 1.33 fold enrichment (6-mer frequency, TF over GST control); with HSF1 it was 1.55 fold enrichment (6-mer frequency, TF over GST control); in the assay with SPIC, 1.59 fold enrichment (6-mer frequency, TF over GST control); with ELF4, 1.51 fold enrichment (6-mer frequency, TF over GST control); in the assay with ELK4 it was 1.38 fold enrichment (6-mer frequency, TF over GST control). Moreover, the binding signal with ETV2 was 1.43 fold enrichment (6-mer frequency, TF over GST control); with ELF3, 1.7 fold enrichment (6-mer frequency, TF over GST control); with CRX, 1.55 fold enrichment (6-mer frequency, TF over GST control); with ETV1, 1.49 fold enrichment (6-mer frequency, TF over GST control).

For the sequence TCTAGC, the binding signal was 1.25 fold enrichment (6-mer frequency, TF over GST control) in the assay with FEV; 1.27 fold enrichment (6-mer frequency, TF over GST control) with ETV5; 2.63 fold enrichment (6-mer frequency, TF over GST control) with HSF1; 1.16 fold enrichment (6-mer frequency, TF over GST control) in the assay with SPIC; 1.26 fold enrichment (6-mer frequency, TF over GST control) with ELF4; 1.39 fold enrichment (6-mer frequency, TF over GST control) with ELK4. In addition, the binding signal is 1.19 fold enrichment (6-mer frequency, TF over GST control) with ETV2; 1.32 fold enrichment (6-mer frequency, TF over GST control) with ELF3; 1.7 fold enrichment (6-mer frequency, TF over GST control) with CRX; 1.21 fold enrichment (6-mer frequency, TF over GST control) in the assay with ETV1.

Turning to GTAAAT, the binding signal was 1.09 fold enrichment (6-mer frequency, TF over GST control) with FEV; 1.13 fold enrichment (6-mer frequency, TF over GST control) with ETV5; 1.22 fold enrichment (6-mer frequency, TF over GST control) with HSF1; 1.09 fold enrichment (6-mer frequency, TF over GST control) with SPIC; 1.14 fold enrichment (6-mer frequency, TF over GST control) in the assay with ELF4; 1.14 fold enrichment (6-mer frequency, TF over GST control) with ELK4. In addition, the binding signal was 1.06 fold enrichment (6-mer frequency, TF over GST control) with ETV2; 1.25 fold enrichment (6-mer frequency, TF over GST control) with ELF3; 1.32 fold enrichment (6-mer frequency, TF over GST control) with CRX; 1.07 fold enrichment (6-mer frequency, TF over GST control) with ETV1.
